Screening data as filed in PubChem.
An excerpt weighted towards active compounds, which were near 7.6% of everything screened.
KB-3-1 cytotox = KB-3-1 parental cell cytotoxicity; KB-3-1 viability, CellTiter-Glo ATP luminescence, 72 h; Potency, µM (series often up to 46.1 µM), actives largely listed as cytotoxic; 400,000 tested, 1.4% active; also: potency is read from the fitted curve at half-maximal effect; % is scaled to controls: 0 for no effect and ±100 for the full control effect; nearly all actives have a fitted effect of over 60% in size
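Using CellTiter-Glo luminescence, growth of non-resistant KB-3-1 adenocarcinoma cells is assessed 72 h after pin-tool compound addition at 37 °C. Normalized responses across the concentration series yield fitted curves.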
hERG WT inh = blocks the wildtype human KCNH2 potassium channel | U2OS, BacMam KCNH2, thallium flux FluxOr; hits give low values | activity change, % at 1.84 µM | 340,000 tested, 0.37% active;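 active = maximum activity change below -70%; inconclusive = maximum activity change between -70% and -50%; inactive = maximum activity change above -50%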; also: % is scaled to controls: 0 for no effect and ±100 for the full control effect
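U2OS cells transduced with wild-type KCNH2 virus are loaded with FluxOr dye for 45 min, and thallium flux is measured in kinetic reads before and after stimulation buffer. Rate constants are normalized to DMSO controls.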
SW480 rerep = induces DNA re-replication in SW480 colon adenocarcinoma cells; SW480 DNA re-replication, Hoechst DNA content imaging, 48 h; Potency, µM (series often up to 46.1 µM), for inactives: at the top dose re-replication activation, usual class: activators; 340,000 tested, 1.8% active; also: potency is read from the fitted curve at half-maximal effect; % of control where 0% means no effect; nearly all actives have a fitted effect of over 55% in size
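Quantitative HTS format with DMSO vehicle controls; 48 hr drug incubation at 37 C, then 40 min Hoechst staining and scanning imager measurement at 405 nm excitation.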
MCF10A rereplic = DNA re-replication induction in MCF 10a cells | MCF 10A DNA re-replication, Hoechst nuclear intensity, 48 h | Potency, µM (titrated, usually from 46.1 µM), for the others: top-dose activity, positive = re-replication, actives largely listed as activators | 350,000 tested, 2.9% active; also: potency is read from the fitted curve at half-maximal effect; % of control where 0% means no effect; nearly all actives have a fitted effect of over 50% in size
KCNH2 3.1 inh = KCNH2 3.1 (human) potassium channel inhibition | U2OS KCNH2 3.1, thallium flux FluxOr; hits give low values | activity change, % (tested at about 1.8 µM) | 340,000 tested, 0.95% active;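 active = maximum activity change below -70%; inconclusive = maximum activity change from -70% to -50%; inactive = maximum activity change above -50%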;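 also: thallium influx rate constant from kinetic fluorescence after stimulation buffer; % is scaled to controls: 0 for no effect and ±100 for the full control effect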
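Kinetic fluorescence (2 min after stimulation buffer) measures Tl+ influx through KCNH2 3.1 expressed by viral transduction in U2OS cells; the rate constant is normalized against DMSO controls serving as positive and negative references.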
KB-V1 cytotox = kills drug-selected multidrug resistant KB-V1 cells; 400,000 tested, 3.4% active; Potency, µM (top dose mostly 46.1 µM), actives largely listed as cytotoxic; AID 1347076; KB-V1 MDR cells viability, CellTiter-Glo, 72 h; also: potency is read from the fitted curve at half-maximal effect; % is scaled to controls: 0 for no effect and ±100 for the full control effect; nearly all actives have a fitted effect of over 60% in size
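Following 72 h at 37 degrees C with compound, KB-V1 cell viability was read by CellTiter-Glo luminescence, medium being phenol-red-free DMEM plus 10% FBS; concentration-response parameters came from normalized, curve-fitted qHTS data.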
Numbers without * were called inactive; i = inactive; ? = inconclusive; / = not tested or not shown; [ ] = another dose, or the depositor's remark. Unless noted, calls follow the shape of the dose curve; as a rule, active = well fitted curve in the direction sought with a large enough effect; inconclusive = small, poorly fitted or top-dose-only effect, or another doubt; inactive = no such curve, though single readings can be large; an effect the other way counts as inactive or inconclusive.

SMILES	KB-3-1 cytotox	hERG WT inh	SW480 rerep	MCF10A rereplic	KCNH2 3.1 inh	KB-V1 cytotox
COc1cc(CN2CC3CC(C2)c2cccc(=O)n2C3)cc(OC)c1OC (stereo not given)	i	-2	1%	26µM*	7	i
OC[C@H]1O[C@@H](n2cnc3cc(Cl)c(Cl)cc32)[C@H](O)[C@@H]1O	?	4	-10%	?	-12	i
CCCCN1C(=O)/C(=C/C=C/c2ccco2)C(=O)NC1=S	i	-3	-6%	-8%	11	i
CC(=O)OC1CC2(O)C3CCC4CC(O)CCC4(C)C3CCC2(C)C1C1=CC(=O)OC1 (stereo not given)	0.18µM*	3	1.6µM*	?	0	?
C=CCNc1nnc(Sc2ncccc2[N+](=O)[O-])s1	i	-7	?	?	6	i
Oc1ccc2c3c1OC1c4oc5ccccc5c4C[C@@]4(O)[C@@H](C2)N(CC2CC2)CC[C@]314 (stereo not given in full)	i	9	0.92µM*	4%	-47	?
Cn1cc([N+](=O)[O-])c(C(=O)Nc2ccc3c(C(F)(F)F)cc(=O)oc3c2)n1	?	-18	12µM*	?	4	i
Cc1c(C(=O)O)cc(-c2ccccc2)n1Cc1ccccc1	i	-1	-3%	-6%	10	i
COc1cc(-c2ccc(-[n+]3nc(-c4ccccc4)nn3-c3ccc([N+](=O)[O-])cc3)c(OC)c2)ccc1-[n+]1nc(-c2ccccc2)nn1-c1ccc([N+](=O)[O-])cc1	/	/	?	-1%	/	/
C=CCNC(=O)c1c(N)n(Cc2ccco2)c2nc3ccccc3nc12	i	-3	12%	20%	16	i
COc1cc2c(c(OC)c1OC)-c1ccc(O)cc1C(NC(C)=O)CC2 (stereo not given)	?	2	0.058µM*	0.058µM*	6	?
COc1ccc(C2=CC(c3ccc(OC)c(OC)c3)c3c(c4ccccc4oc3=O)O2)cc1OC (stereo not given)	?	5	13µM*	2.9µM*	2	i
CCOC(=O)[C@]12Cc3cc4ccccc4cc3[C@H]1N(Cc1ccccc1)C(=O)c1ccccc12	5.2µM*	/	/	/	/	?
CC(C)Oc1cccc(NC(=O)c2cccn(Cc3ccc4c(c3)OC(F)(F)O4)c2=O)c1	?	2	?	13µM*	0	i
Nc1c(C(=O)OCc2ccccc2)c2nc3ccccc3nc2n1Cc1cccs1	i	-15	15µM*	6.5µM*	4	5.2µM*
CC(C)C[C@H]1C(=O)N2CCCC2[C@]2(O)O[C@](NC(=O)[C@@H]3C=C4c5cccc6[nH]c(Br)c(c56)C[C@H]4N(C)C3)(C(C)C)C(=O)N12 (stereo not given in full)	/	/	10%	14%	/	/
CCC(C)C1O[C@]2(C=CC1C)CC1CC(C/C=C(\C)[C@H](OC3CC(OC)C(O[C@H]4CC(OC)[C@@H](O)C(C)O4)C(C)O3)[C@@H](C)/C=C/C=C3\COC4C(O)C(C)=C[C@H](C(=O)O1)[C@@]34O)O2 (stereo not given in full)	/	/	6%	?	/	/
COc1ccccc1-c1nn2c(=O)cc(CN3CCN(C(=O)COc4ccccc4Cl)CC3)nc2s1	i	/	/	/	/	i
O=C(Nc1ccc(C(F)(F)F)cc1)c1cccn(Cc2ccc3c(c2)OC(F)(F)O3)c1=O	8.2µM*	-27	-8%	?	-25	2.9µM*
CC(=O)OCC1=C(C(=O)O)N2C(=O)[C@@H](N)[C@@H]2SC1	/	/	-7%[20.6 µM]	2%[20.6 µM]	/	/
COc1ccc(-n2nnnc2C(c2cccs2)N2CCC(n3c(=O)[nH]c4ccccc43)CC2)cc1 (stereo not given)	?	/	/	/	/	i
C=CC[C@@H](CC/C=C/C=C/CC/C=C\[C@@H]1CSC([C@@H]2C[C@@H]2C)=N1)OC	i	-8	1.2µM*	0.73µM*	-7	i
CC1(C)CC(=O)C2=C(C1)OC(N)=C([N+](=O)[O-])C2c1ccc(C#N)s1 (stereo not given)	?	0	?	-1%	2	i
Cc1cccc(-n2c(/C=C/c3ccc([N+](=O)[O-])o3)nc3ccccc3c2=O)c1	10µM*	10	6.5µM*	2.3µM*	-2	10µM*
O=C(Nc1ccc2c(c1)OCCO2)c1cccn(Cc2cccc([N+](=O)[O-])c2)c1=O	i	/	/	/	/	i
SMILES	KB-3-1 cytotox	hERG WT inh	SW480 rerep	MCF10A rereplic	KCNH2 3.1 inh	KB-V1 cytotox
Cc1cc(O)cc2c1O[C@@](C)(CCC[C@@H](C)CCC[C@@H](C)CCCC(C)C)CC2	i	-15	?	0%	5	i
C[C@H]1[C@H](OC(=O)CCC(=O)NCc2ccc(C(=O)O)cc2)O[C@@H]2O[C@@]3(C)CC[C@H]4[C@H](C)CC[C@@H]1C24OO3	8.2µM*	-2	?	?	-2	15µM*
Cc1ccc(Cl)c(O)c1	/	/	5%	2%	/	/
Cc1cc(Cl)ccc1OCCCC(=O)NCc1cccs1	i	6	?	?	-3	26µM*
Nc1ccc(CCN2CCN(c3cccc(C(F)(F)F)c3)CC2)cc1	i	9	0%	1%	-72*	i
c1ccc(CCCN2CCN(CCOC(c3ccccc3)c3ccccc3)CC2)cc1	?	?	?	5.2µM*	-117*	10µM*
Nc1c(C(=O)NCCc2ccccc2)c2nc3ccccc3nc2n1CCN1CCOCC1	i	-1	8%	1%	15	23µM*
CC(C)CC(CN)CC(=O)O (stereo not given)	/	/	3%	5%	/	/
CCCC(C)C1(CC)C(=O)NC(=S)NC1=O (stereo not given)	/	/	1%	-1%	/	/
CCCOc1ccc(C2SCC(=O)Nc3c2c(C)nn3-c2cccc(C)c2)cc1OC (stereo not given)	?	/	/	/	/	i
CCN(CC)CCCOC(=O)C(OC(C)C)(c1ccccc1)c1ccccc1	?	57	?	2%	-10	8.2µM*
O=c1[nH]c2ccccc2n1C1CCN(C(c2nnnn2-c2ccc3c(c2)OCCO3)C2CC2)CC1 (stereo not given)	?	/	/	/	/	i
CC(=O)c1cn(Cc2ccc(C#N)cc2)c2ccccc12	i	/	7.3µM*	9%	-13	i
O=C1NC(=O)C(=Cc2ccc(SC3CCCCC3)o2)C(=O)N1	i	1	?	21µM*	16	i
C=CCc1cc(OC)c2c(c1)OCO2	i	-11	-10%	0%	2	i
COc1cc(C2SCC(=O)Nc3c2c(C)nn3-c2ccccc2)cc(OC)c1OC (stereo not given)	i	4	-2%	1%	0	i
CCOP(=O)(OCC)c1nc(-c2cccc3ccccc23)oc1NCc1ccccc1	i	-2	?	?	-9	9.2µM*
CC[C@]1(C(=O)OC)[C@H]2C(=O)N(Cc3ccccc3)C(=O)[C@H]2[C@H]2CN=C(SCc3ccc(C(=O)OC)cc3)N21	?	-7	?	-2%	12	i
Cc1cccc(CN2CCN(Cc3ccc(Cl)cc3)CC2)c1	i	37	?	7.3µM*	?	?
Cc1ccccc1-n1c(/C=C/c2ccccn2)nc2ccccc2c1=O	i	3	27%	18µM*	1	?
CC(C)CCNC(=O)c1c(N)n(CC2CCCO2)c2nc3ccccc3nc12 (stereo not given)	?	30	5.2µM*	2.3µM*	0	?
